Results: article PMC4336329 (PLoS ONE, 2015)
Out of some 310,000 compounds screened, about 14,000 (4.5%) showed an effect of 50% or more. The effect is printed as a negative number. What follows is part of a selection rich in strong results, with near analogues and random picks from the rest.

Target: human ether-à-go-go-related gene (hERG) potassium channel (human, UniProt Q12809)
Test: primary screen, population patch clamp on CHO cells stably expressing hERG; higher = less effect of the substance
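Also: peak tail current of the secondary pulse compared with the same well before compound.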

human ether-à-go-go-related gene (hERG) potassium channel, sequence (Q12809 whole entry, looked up): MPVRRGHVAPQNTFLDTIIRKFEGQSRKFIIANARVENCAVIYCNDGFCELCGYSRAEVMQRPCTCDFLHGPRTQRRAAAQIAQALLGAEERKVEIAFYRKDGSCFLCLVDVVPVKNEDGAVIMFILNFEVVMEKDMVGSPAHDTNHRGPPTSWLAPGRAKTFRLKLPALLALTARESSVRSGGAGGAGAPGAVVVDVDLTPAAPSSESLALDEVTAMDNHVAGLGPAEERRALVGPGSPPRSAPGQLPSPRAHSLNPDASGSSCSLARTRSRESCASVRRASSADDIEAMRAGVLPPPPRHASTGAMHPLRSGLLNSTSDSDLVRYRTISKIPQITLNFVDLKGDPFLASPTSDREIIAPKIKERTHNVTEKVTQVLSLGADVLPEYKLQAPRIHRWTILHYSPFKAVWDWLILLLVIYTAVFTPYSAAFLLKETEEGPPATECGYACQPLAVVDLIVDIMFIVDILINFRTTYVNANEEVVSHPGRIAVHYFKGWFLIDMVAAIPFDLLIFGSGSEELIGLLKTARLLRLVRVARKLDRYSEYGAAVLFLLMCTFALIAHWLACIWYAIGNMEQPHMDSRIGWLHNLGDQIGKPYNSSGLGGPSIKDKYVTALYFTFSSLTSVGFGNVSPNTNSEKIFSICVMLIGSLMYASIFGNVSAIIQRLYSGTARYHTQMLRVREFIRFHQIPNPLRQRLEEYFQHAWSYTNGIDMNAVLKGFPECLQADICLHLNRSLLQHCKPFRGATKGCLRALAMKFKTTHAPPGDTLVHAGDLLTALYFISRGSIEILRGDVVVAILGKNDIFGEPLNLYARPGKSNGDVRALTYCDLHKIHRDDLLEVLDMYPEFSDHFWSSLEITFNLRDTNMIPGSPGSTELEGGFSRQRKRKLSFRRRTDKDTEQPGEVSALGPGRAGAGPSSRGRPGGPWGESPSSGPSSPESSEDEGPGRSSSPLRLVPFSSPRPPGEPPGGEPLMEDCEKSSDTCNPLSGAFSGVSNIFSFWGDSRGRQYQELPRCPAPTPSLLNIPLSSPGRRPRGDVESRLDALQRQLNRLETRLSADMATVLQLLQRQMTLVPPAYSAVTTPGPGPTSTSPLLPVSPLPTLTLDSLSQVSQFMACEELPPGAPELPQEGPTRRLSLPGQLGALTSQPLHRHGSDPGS

Row | Structure (SMILES) | hERG current change (%, negative = inhibition) at 10uM [%]
1 | CC(C)(C)c1nnc(N/N=C/c2ccccc2O)n(N)c1=O | -35
2 | Cc1ccc(-c2nnc(N3CCN(C(=O)c4cccs4)CC3)c3ccccc23)cc1 | -65.4
3 | COCCN1C=C(C(=O)OC)C(c2ccccc2C(F)(F)F)C(C(=O)OC)=C1 | -8.36
4 | Cc1nn(-c2ccccc2)c(N)c1Sc1cccc([N+](=O)[O-])c1.Cl | -65.9
5 | N#Cc1ccc2ccn(CC(=O)NCc3ccccc3)c2c1 | -1.22
6 | O=C(CN1CCN(S(=O)(=O)c2ccc(Cl)cc2)CC1)NCC1(N2CCOCC2)CCCCC1 | -39.3
7 | CCN(CC)S(=O)(=O)c1ccc(C)c(NC(=O)Cn2cnc3cc([N+](=O)[O-])ccc3c2=O)c1 | -55.7
8 | CCc1cc2c(SCC(=O)NCC3CCCO3)ncnc2s1 (stereo not shown) | -1.05
9 | O=c1cnn(-c2ccccc2)c(-c2ccccc2)c1 | 3.33
10 | CCC(C)NCCOCCOc1ccc(C)cc1Br.O=C(O)C(=O)O (stereo not shown) | -41
11 | O=C(CCCC(=O)N(CC(=O)NC1CCCCC1)c1cccc(F)c1)Nc1ccccn1 | -55.3
12 | Cc1onc(-c2ccccc2)c1NC(=O)N(CCC(=O)O)Cc1ccccc1 | 2.16
13 | O=C(CSc1ccc2nnc(-c3cccnc3)n2n1)NCc1ccco1 | -44.3
14 | O=C(COc1ccc2ccccc2c1)N1CCN(C2CCN(Cc3ccccc3)CC2)CC1 | -77.7
15 | O=C(c1ccc(-c2ccccc2)c(F)c1)C1CCCN(CCO)C1 (stereo not shown) | -44.8
16 | CN(CC(=O)NCC(=O)Nc1ccc(F)cc1)C1CCS(=O)(=O)C1 (stereo not shown) | 13.3

Row | Structure (SMILES) | hERG current change (%, negative = inhibition) at 10uM [%]
17 | O=C(COc1ccccc1)NCC(c1ccco1)N1CCN(c2ccc(F)cc2)CC1 (stereo not shown) | -41
18 | Cc1nn(Cc2c(F)c(F)c(F)c(F)c2F)c(C)c1NC(=O)c1cccc(COc2ccc(Cl)cc2)c1 | 2.49
19 | N/C(=N\OC(=O)C(c1ccccc1)c1ccccc1)c1ccccn1 | 8.35
20 | Cc1ccc(CNC(=O)c2ccccc2-n2cnnn2)cc1 | 9.73
21 | O=C(NCC1CCCO1)C(c1ccc(F)cc1)N(CCCN1CCOCC1)C(=O)c1ccc(-c2ccccc2)[nH]1 (stereo not shown) | -26.2
22 | COc1ccc(C(=O)c2coc3ccc(O)c(CN4CCCC4)c23)cc1 | -73.4
23 | Cc1ccc(C(=O)N2CCN(c3ccc(Cl)cc3)CC2)cc1 | -61.1
24 | CCN1C(=O)C(CC(=O)Nc2ccc(F)cc2)N(Cc2cccs2)C1=S (stereo not shown) | -48.9
25 | CCC1CCCCN1CCCNC(=O)C1CCCN(c2nn3c(=O)cc(C)nc3s2)C1 (stereo not shown) | 12.2
26 | Cc1[nH]c2ccccc2c(=O)c1CN1CCCCCC1 | -7.41
27 | CC(C)(C)Nc1nc(NN)nc(NC(C)(C)C)n1 | 11.8
28 | Cc1ccc(C2(C)NC(=O)N(CC(=O)N3CCN(S(=O)(=O)c4cccs4)CC3)C2=O)cc1 (stereo not shown) | -31.9
29 | N#Cc1ccccc1NC(=O)CN1CCN(c2ccccn2)CC1 | -29.8
30 | O=C(CCC(=O)N(CC(=O)NC1CCCCC1)c1ccc(F)cc1)Nc1nccs1 | -73.7
31 | CCc1cccc(OC2OC(CO)C(O)C(O)C2NC(C)=O)c1 (stereo not shown) | 0.684
